Assay results reported in PubChem BioAssay (NCATS).
Results filed as inconclusive are left out. A call without a number means that no potency is given here. Active and inactive are the calls of the source. Calls follow the shape of the dose curve; as a rule, active = well fitted cell-killing curve with a large enough effect; inconclusive = small, poorly fitted or top-dose-only effect, or effect the other way; inactive = no such curve, though single readings can be large or run the other way.

test: Quantitative High-Throughput drug screen in 47 multiple myeloma cell lines against the NCATS MIPE library collection: MM1S_ATCC cell viability assay (AID 1918980); conditions: MM1S myeloma viability, CellTiter-Glo ATP luminescence, 48 h; series mostly up to 45.8 µM; also: nearly all actives have a fitted effect of over 45% in size
Procedure, shortened: (§1)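 Viability after 48 h drug exposure was measured as ATP-dependent luminescence. Cells, 500 per well, sat at 37 °C under 5% CO2; DMSO wells set 100%, media-only wells 0%.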
Potency is read from the fitted curve at half-maximal effect.

SMILES | Potency
COC(=O)Nc1nc2ccc(C(=O)c3ccccc3)cc2[nH]1 | 3.72 µM (active)
COc1cc2c(Nc3ccc(Br)cc3F)ncnc2cc1OCC1CCN(C)CC1 | 23.5 µM (active)
CC(C(=O)O)c1ccc2c(c1)CC(=O)c1ccccc1S2 (centres undefined) | 2.96 µM (active)
CCN(CC)CCn1c(=O)c(Cc2ccc(OC)cc2)nc2ccccc21 | inactive
CNC1CCCN(c2c(F)cc3c(=O)c(C(=O)O)cn(C4CC4)c3c2OC)C1 (centres undefined) | 11.8 µM (active)
NC(N)=NC(N)=NCCc1ccccc1 | 2.96 µM (active)
CN1CCCC(n2nc(Cc3ccc(Cl)cc3)c3ccccc3c2=O)CC1 (centres undefined) | 0.662 µM (active)
Cc1nnc(NS(=O)(=O)c2ccc(N)cc2)s1 | 2.64 µM (active)
NC(=O)c1cccnc1 | inactive
CNS(=O)(=O)CCc1ccc2[nH]cc(C3CCN(C)CC3)c2c1 | 0.469 µM (active)
CS(=O)(=O)c1ccc([C@@H](O)[C@@H](CO)NC(=O)C(Cl)Cl)cc1 | 7.43 µM (active)
CNC(=O)c1cc(Oc2ccc(NC(=O)Nc3ccc(Cl)c(C(F)(F)F)c3)cc2)ccn1 | 3.72 µM (active)
CC(C)(C#N)c1cc(Cn2cncn2)cc(C(C)(C)C#N)c1 | inactive
CC[C@H](NC(C)C)[C@H](O)c1ccc(O)c2[nH]c(=O)ccc12 | 0.235 µM (active)
CN1CCN(c2c(F)cc3c(=O)c(C(=O)O)cn4c3c2OCN4C)CC1 | inactive
CC(C)C1CCC(C(=O)N[C@H](Cc2ccccc2)C(=O)O)CC1 (some centres undefined) | 16.6 µM (active)
CCCCCCNC(=O)n1cc(F)c(=O)[nH]c1=O | 20.9 µM (active)
Cc1nnc(C(=O)NC(C)(C)c2nc(C(=O)NCc3ccc(F)cc3)c(O)c(=O)n2C)o1 | inactive
COc1cccc(N(C)C(=S)Oc2ccc3c(c2)CCCC3)n1 | 18.7 µM (active)
COc1ccc(-c2ccc3cc(C(=O)O)ccc3c2)cc1C12CC3CC(CC(C3)C1)C2 | 5.26 µM (active)
C[C@]12C=CC(=O)C=C1CC[C@@H]1[C@@H]2C(=O)C[C@@]2(C)[C@H]1CC[C@]2(O)C(=O)CO | inactive

test: Quantitative High-Throughput drug screen in 47 multiple myeloma cell lines against the NCATS MIPE library collection: MM1R_ATCC cell viability assay (AID 1918981); conditions: MM1R multiple myeloma cells, CellTiter-Glo viability, 48 h; series mostly up to 45.8 µM; also: nearly all actives have a fitted effect of over 35% in size
Procedure, shortened: as §1

SMILES | Potency
CNC1CCCN(c2c(F)cc3c(=O)c(C(=O)O)cn(C4CC4)c3c2OC)C1 (centres undefined) | inactive
NC(N)=NC(N)=NCCc1ccccc1 | 16.6 µM (active)
CN1CCCC(n2nc(Cc3ccc(Cl)cc3)c3ccccc3c2=O)CC1 (centres undefined) | 2.35 µM (active)
CNS(=O)(=O)Cc1ccc2[nH]cc(CCN(C)C)c2c1 | inactive
NC(=O)c1cccnc1 | inactive
Cc1cccc(N(C)C(=S)Oc2ccc3ccccc3c2)c1 | inactive
Nc1ccc(S(=O)(=O)Nc2ccccn2)cc1 | inactive
NS(=O)(=O)c1cc2c(cc1Cl)NC(C(Cl)Cl)NS2(=O)=O (centres undefined) | inactive
CCCOc1ccc(C(=O)OCCN(CC)CC)cc1N | inactive
CC[C@H](NC(C)C)[C@H](O)c1ccc(O)c2[nH]c(=O)ccc12 | 0.59 µM (active)
CN1CCN(c2c(F)cc3c(=O)c(C(=O)O)cn4c3c2OCN4C)CC1 | inactive
Cc1ncc([N+](=O)[O-])n1CCO | inactive
CCCCCCNC(=O)n1cc(F)c(=O)[nH]c1=O | 4.18 µM (active)
CC(=O)CC(c1ccccc1)c1c(O)c2ccccc2oc1=O (centres undefined) | inactive
O=c1oc2c(O)c(O)cc3c(=O)oc4c(O)c(O)cc1c4c23 | inactive
COc1cccc(N(C)C(=S)Oc2ccc3c(c2)CCCC3)n1 | inactive
COc1ccc(-c2ccc3cc(C(=O)O)ccc3c2)cc1C12CC3CC(CC(C3)C1)C2 | 7.43 µM (active)

test: Quantitative High-Throughput drug screen in 47 multiple myeloma cell lines against the NCATS MIPE library collection: LP1_DSMZ cell viability assay (AID 1918982); conditions: LP1 myeloma viability, CellTiter-Glo ATP luminescence, 48 h; series mostly up to 45.8 µM; also: nearly all actives have a fitted effect of over 35% in size
Procedure, shortened: as §1

SMILES | Potency
COC(=O)Nc1nc2ccc(C(=O)c3ccccc3)cc2[nH]1 | 1.87 µM (active)
CC(C(=O)O)c1ccc2c(c1)CC(=O)c1ccccc1S2 (centres undefined) | inactive
CCN(CC)CCn1c(=O)c(Cc2ccc(OC)cc2)nc2ccccc21 | inactive
CNC1CCCN(c2c(F)cc3c(=O)c(C(=O)O)cn(C4CC4)c3c2OC)C1 (centres undefined) | inactive
Cc1nnc(NS(=O)(=O)c2ccc(N)cc2)s1 | inactive
CNS(=O)(=O)Cc1ccc2[nH]cc(CCN(C)C)c2c1 | inactive
NC(=O)c1cccnc1 | inactive
N[C@@H](Cc1ccc(O)c(O)c1)C(=O)O | inactive
CNC(=O)c1cc(Oc2ccc(NC(=O)Nc3ccc(Cl)c(C(F)(F)F)c3)cc2)ccn1 | 20.9 µM (active)
Nc1ccc(S(=O)(=O)Nc2ccccn2)cc1 | inactive
CC(C)(C#N)c1cc(Cn2cncn2)cc(C(C)(C)C#N)c1 | inactive
NS(=O)(=O)c1cc2c(cc1Cl)NC(C(Cl)Cl)NS2(=O)=O (centres undefined) | inactive
CCCOc1ccc(C(=O)OCCN(CC)CC)cc1N | inactive
CC[C@H](NC(C)C)[C@H](O)c1ccc(O)c2[nH]c(=O)ccc12 | inactive
CN1CCN(c2c(F)cc3c(=O)c(C(=O)O)cn4c3c2OCN4C)CC1 | inactive
Cc1ncc([N+](=O)[O-])n1CCO | inactive
NC(=O)c1cccc(N)c1 | inactive
CC(C)C1CCC(C(=O)N[C@H](Cc2ccccc2)C(=O)O)CC1 (some centres undefined) | inactive
COc1cc(NS(=O)(=O)c2ccc(N)cc2)nc(OC)n1 | inactive
CCCCCCNC(=O)n1cc(F)c(=O)[nH]c1=O | 11.8 µM (active)
Cc1nnc(C(=O)NC(C)(C)c2nc(C(=O)NCc3ccc(F)cc3)c(O)c(=O)n2C)o1 | inactive
Cc1noc(NS(=O)(=O)c2ccc(N)cc2)c1C | inactive
CC(=O)CC(c1ccccc1)c1c(O)c2ccccc2oc1=O (centres undefined) | inactive
OC(Cn1cncn1)(Cn1cncn1)c1ccc(F)cc1F | inactive
NC(=O)N1c2ccccc2CC(=O)c2ccccc21 | inactive
C[C@]12C=CC(=O)C=C1CC[C@@H]1[C@@H]2C(=O)C[C@@]2(C)[C@H]1CC[C@]2(O)C(=O)CO | inactive
